# Assay outcomes as filed in PubChem BioAssay.
# This is one part of a sample in which hits are shown more often than they occur.
# ERG Ets-DNA blk = ERG Ets/DNA interaction inhibition | fluorescence polarization, His-ERG Ets domain / labelled DNA | P11308 | hit rate 0.028% among 370,000 | Potency, µM (titrated, usually from 76.9 µM), for inactives: at the highest dose FP activity, negative = inhibition, usual class: inhibitors; active means well fitted inhibition curve with a large enough effect in the polarisation, with a control signal flat; inconclusive means small, poorly fitted or top-dose-only effect, or effect the other way, or a change in a side signal; inactive means no such curve, though single readings can be large or run the other way; the % refers to the polarisation;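 further: polarization taken with two DNA probes labelled with fluorescein and Texas red; potency means the concentration at half of the fitted maximal effect; % of control where 0% means no effect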
# Target sequence (P11308 whole entry, looked up, the tested form may be a part): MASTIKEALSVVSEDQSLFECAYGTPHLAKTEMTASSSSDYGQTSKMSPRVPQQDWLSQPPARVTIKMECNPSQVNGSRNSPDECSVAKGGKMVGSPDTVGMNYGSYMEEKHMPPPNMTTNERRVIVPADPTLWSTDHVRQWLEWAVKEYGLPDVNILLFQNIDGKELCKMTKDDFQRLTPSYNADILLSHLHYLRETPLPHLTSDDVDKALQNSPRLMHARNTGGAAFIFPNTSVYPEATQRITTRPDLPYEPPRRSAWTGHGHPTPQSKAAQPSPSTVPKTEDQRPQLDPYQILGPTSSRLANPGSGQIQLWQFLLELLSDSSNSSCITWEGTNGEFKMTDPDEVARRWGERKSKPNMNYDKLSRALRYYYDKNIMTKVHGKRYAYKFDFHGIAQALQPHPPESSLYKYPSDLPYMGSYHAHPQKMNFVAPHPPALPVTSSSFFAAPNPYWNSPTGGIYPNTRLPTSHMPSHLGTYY
#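 His-tagged ERG Ets domain (1 uM in the protein solution; 300mM KCl, 50mM Tris-HCl, 1mM EDTA, 1mM DTT, pH 7.5) received compound, then a probe mix of 5 nM fluorescein-DNA and 100nM Texas-615-DNA. Fluorescence polarization was read for both dyes.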
# Integrin act MD = activators of alpha7 integrin expression for muscular dystrophy; alpha7betagal myoblasts, beta-gal FDG fluorescence, 48 h; Potency, µM (doses to about 38.3 µM), without a hit: top-dose activation, most hits filed as activators; hit rate 0.064% among 350,000; AID 624291;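 further: potency means the concentration at half of the fitted maximal effect; 100% = response of the positive control SU9516; nearly all actives have a fitted effect of over 60% in size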
#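 Alpha7betagal+/- myoblasts (passage 13) were plated 16-24 hr, then exposed to compounds (1:260 dilution of DMSO stock) for 48 hours at 37C. After MPER lysis, β-galactosidase reporter activity was read as FDG fluorescence (ex 480/em 540) after 30 minutes.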
# Gal4-VP16 FLuc = inhibits Gal4-VP16 luciferase reporter, ROR gamma counter-screen. Drosophila S2 Gal4-VP16 UAS-luciferase, luminescence, 20 h. Potency, µM (top dose mostly 53.6 µM), for inactives: top-dose activity, negative = inhibition, hits mostly inhibitors. hit rate 3.5% among 310,000;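 further: Gal4-VP16 expression switched on by copper sulfate through the metallothionein promoter; potency means the concentration at half of the fitted maximal effect; on the % scale 0 is the no-effect control and ±100 the full control effect; nearly all actives have a fitted effect of over 50% in size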
# Giardia killer = Giardia lamblia killing; Giardia lamblia trophozoite viability; activity change, % at 7.66 µM, hits read low; hit rate 0.15% among 340,000; AID 540267; in the data active means activity change below about -80%; inconclusive means between about -30% and that limit;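 further: parasites exposed to compound for two days anaerobically before the ATP read; on the % scale 0 is the no-effect control and ±100 the full control effect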
#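 Giardia trophozoites, 100 cells per well, were exposed to compounds for 48 hrs at 37 deg C under anaerobic conditions; viability was then read as ATP content by bioluminescence after 15-30 min at room temperature.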
# RORg inh = inhibitors of mouse ROR gamma transcriptional activity; P51450; Drosophila S2 Gal4-RORgamma UAS-luciferase reporter, 20 h; Potency, µM (highest dose often 53.6 µM), for the others: at the top dose activity change, negative = inhibition, actives largely listed as inhibitors; hit rate 5.4% among 310,000; AID 2551; further: potency means the concentration at half of the fitted maximal effect; on the % scale 0 is the no-effect control and ±100 the full control effect; nearly all actives have a fitted effect of over 60% in size
#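 Schneider cells (Drosophila), stable Gal4 DBD–ROR gamma + UAS-luc; 1 hr cmpd preincubation; Cu2+ induction 700 uM final; 20 hr ambient; luminescence.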
# An asterisk follows results filed as active; u = inconclusive; x = no result shown; [ ] = another dose, or the depositor's remark. Unless noted, the call rests on the fitted dose curve; in most records, active means well fitted curve in the direction sought with a large enough effect; inconclusive means small, poorly fitted or top-dose-only effect, or another doubt; inactive means no such curve, though single readings can be large; an effect the other way counts as inactive or inconclusive.
SMILES,ERG Ets-DNA blk,Integrin act MD,Gal4-VP16 FLuc,Giardia killer,RORg inh
O=c1c(Cl)c(Cl)cnn1-c1ccccc1,7%,-60%,11µM*,8,10µM*
COc1ccccc1-c1nnc(NC(=O)CCS(=O)(=O)c2ccc(F)cc2)o1,x,-53%,x,x,x
Cc1[nH]c2ccccc2c1/C=N/NC(=O)c1cccc(Br)c1,7%,22%,11%,2,-42%
Cc1cc(C)c2oc(-c3ccc(Cl)c(NC(=O)c4cccs4)c3)nc2c1,-8%,x,x,x,x
CCCC[C@@H](CNC)NC[C@H](NCCCCC1CCCCC1)C(C)C,2%,-8%,u,12,16µM*
Cc1ccnc(NC(=O)c2ccc([N+](=O)[O-])s2)c1,-2%,-62%,u,u,-104%
C=CCOCC/C=C1/c2ccccc2C(OC)C1C (stereo not drawn),x,x,0%[10 µM],x,3%[10 µM]
CNC(=O)CC1C(=O)N(c2ccc(OC)cc2)C(=S)N1NC(=O)c1cccc(F)c1 (stereo not drawn),5%,6%,u,3,7.1µM*
CCc1ccc(/C=C2/SC(=S)N(CCC(=O)Nc3ccc(C(=O)O)cc3)C2=O)cc1,x,x,-7%,x,3.5µM*
S=C(NCc1ccccc1)NNc1nc2ccccc2[nH]1,-5%,-4%,-9%,-10,4.5µM*
CCc1nn(CCCC(=O)N2CCN(c3cc(Cl)ccc3C)CC2)c(=O)c2cc3occc3n12,4%,x,x,x,x
CSc1cccc(NC(=S)NC(=O)c2cccnc2)c1,2%,3%,11µM*,u,10µM*
Nn1cnnc1N/N=C/c1cc(Br)cc(Br)c1O,-10%,-12%,13µM*,4,10µM*
Cc1ccc(-n2c3c(cc(-c4nc(-c5ccc(Cl)cc5)cs4)c2=O)C(=O)CC(C)(C)C3)cc1C,-2%,x,x,x,x
O=C(CCc1ccccc1)NCCc1ccc(F)cc1,0%,44%,15%,26,12%
CCC(C)C(NC(=O)c1ccccc1)C(=O)N1CCN(C(=O)c2ccccc2)CC1 (stereo not drawn),x,0%,x,x,x
COC(=O)[C@H](C)NC(=O)C/C=C\[C@@H](C)CO,x,x,-8%[10 µM],x,5%[10 µM]
CN(C)S(=O)(=O)c1cccc(NC(=S)NCCc2ccccn2)c1,-3%,u,8%,-4,15%
O=C(O)c1cccc2cccnc12,-2%,7%,-12%,-9,-15%
CCOC(=O)C1(Cc2ccc(Cl)cc2)CCN(C(C)Cc2ccc(O)c(OC)c2)CC1 (stereo not drawn),10%,-54%,16µM*,2,-12%
COc1cccc(CNc2nc(Cl)nc3nc[nH]c23)c1,x,x,x,-4,x
CCCCc1c(C)nn(-c2nnc3c4ccccc4n(CC)c3n2)c1C,-5%,2%,4µM*,1,1.8µM*
C=CCN(C)NC(=O)Nc1ccccc1,-8%,12%,0%,3,20%
S=c1nc[nH]c2c1[nH]c1ccccc12,-2%,14%,0%[0.365 µM],-2,11µM*
COc1ccc(-c2nn3c(-c4cc(C)[nH]n4)nnc3s2)cc1,x,x,x,11,x
SMILES,ERG Ets-DNA blk,Integrin act MD,Gal4-VP16 FLuc,Giardia killer,RORg inh
CCOc1ccc(-c2nonc2NC(=O)c2oc3ccc(Cl)cc3c2C)cc1,6%,x,x,x,x
COc1ccc(CNC(=S)NC2CCCCC2)cc1,-4%,-19%,13µM*,u,7.1µM*
O=C(c1ccccc1)c1ccc(-c2ccc(O)cc2)cc1,8%,-24%,18µM*,4,3.5µM*
Cn1nc(CC(=O)Nc2ccc(N3CCN(C(=O)OC(C)(C)C)CC3)cc2)c2ccccc2c1=O,-6%,21%,2.5µM*,7,u
CC(C)(C)C1CCc2c(sc(NC(=O)CCC(=O)O)c2C(=O)Nc2ccccc2C(F)(F)F)C1 (stereo not drawn),0%,x,x,x,x
NC(=O)c1ccc[n+](CC(=O)Nc2ccccc2C(=O)O)c1,-2%,16%,0%,6,-24%
O=C(CN1C(=O)S/C(=C\c2ccccc2)C1=O)NNC(=O)c1ccccc1O,19%,24%,-9%,0,-5%
CCC(=O)N1CCN(c2ccc(Cl)cc2NC(=O)c2ccc([N+](=O)[O-])o2)CC1,-4%,-38%,-23%,-101*,u
COc1ccc(/C=N/OCC(=O)NC(c2ccccc2)c2ccccc2)cc1OC,0%,-47%,1.6µM*,u,u
COc1cccc2c1OCC(C(=O)Nc1nccs1)=C2,5%,-30%,u,-9,11µM*
COc1cccc(/C=N/NC(=O)c2nnn(-c3nonc3N)c2CN(C)c2ccccc2)c1,5%,5%,6%,0,-22%
COc1ccc(C(=O)NCCCc2ccccc2)cc1,-1%,12%,x,15,x
Cc1cc(N2CCN(c3ccc([N+](=O)[O-])c4cccnc34)CC2)c2ccccc2n1,-12%,-28%,7.1µM*,u,13µM*
CCNC(=S)N/N=C/c1sccc1C,x,x,3.2µM*,x,0.4µM*
CCCc1ccc(C(=O)O/N=C(\N)c2ccccn2)cc1,2%,-29%,11µM*,7,13µM*
COc1ccc2c(c1)sc1ncc(C(=O)NCc3ccc(OC(C)C)cc3)c(=O)n12,-3%,x,x,x,x
CC[C@H](C)[C@H](NC(=O)[C@H](CCC(=O)O)NC(=O)[C@H](CC(N)=O)NC(=O)[C@@H](N)[C@@H](C)O)C(=O)N[C@H](C(=O)N[C@@H](CCC(=O)O)C(=O)N[C@@H](CCC(=O)O)C(=O)N[C@@H](CCC(N)=O)C(=O)N[C@@H](Cc1ccc(O)cc1)C(=O)N[C@H](C(=O)N1CCC[C@H]1C(=O)N[C@@H](CCC(N)=O)C(=O)N[C@@H](CO)C(=O)N[C@@H](CC(C)C)C(=O)N[C@@H](C)C(=O)N[C@H](C(=O)N[C@@H](CC(C)C)C(=O)N[C@@H](CCC(=O)O)C(=O)N[C@@H](CO)C(=O)N[C@H](C(=O)N[C@@H](Cc1ccccc1)C(=O)N[C@@H](CCC(N)=O)C(=O)N[C@@H](CCC(=O)O)C(=O)N[C@@H](CC(C)C)C(=O)NCC(=O)N[C@@H](CCCCN)C(=O)N[C@@H](CC(C)C)C(=O)N[C@H](C(=O)NCC(=O)N1CCC[C@H]1C(=O)N[C@@H](CC(N)=O)C(=O)N[C@@H](CO)C(=O)N[C@@H](CCC(N)=O)C(=O)O)[C@@H](C)O)C(C)C)[C@@H](C)O)[C@@H](C)O)C(C)C,x,x,-4%,x,3%
CN(c1ccccc1)S(=O)(=O)c1ccc(Cl)c(C(=O)Nc2nc3ccccc3[nH]2)c1,8%,-23%,7.1µM*,6,4µM*
O=C(NCCc1ccc(Cl)cc1)C(=O)NCC(c1ccco1)S(=O)(=O)c1ccc(Cl)cc1 (stereo not drawn),1%,x,x,x,x
COc1cc(C=C2CCCC(=Cc3ccc(OCC4CO4)c(OC)c3)C2=O)ccc1OCC1CO1 (stereo not drawn),x,-62%,x,x,x
CCn1c(/C=C/c2c[nH]c3ccccc23)nc2ccccc2c1=O,18%,5%,u,-11,20%
